Measurements: PubChem BioAssay (NCI)
The panel holds about 83,000 compounds, 20% with a hit somewhere; the sample as a whole holds those more often.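 Results are percent growth after 48 hours of single-concentration exposure. 100 means growth as in untreated cells, lower positive values show inhibition; negative values down to -100 show cell death.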 A number with no mark means an inactive call. Active and inactive are the calls of the source. The calls were made as follows: active = growth percent below 10; inactive = the rest.

Each molecule was assayed on CAKI-1 renal (assay: NCI-60 one-dose screen, 48 h (100 = growth as untreated, 0 = no growth, -100 = all killed)). Settings: 10 µM unless noted.
`COCCn1cc(-c2csc(-c3c[nH]c4ccccc34)n2)c2cccnc21` was tested, and the growth was 56.2%. With `CCN(CC)c1ccc(-c2cc(-c3cc(OC)c(OC)c(OC)c3)nc(N3CCC(O)CC3)c2C#N)cc1` the growth was -31.7% (active). For `CN1C(=O)/C(=C/c2ccc(C(=O)Nc3ncc(Cc4cccc(C(F)(F)F)c4)s3)cc2)SC1=S`, the growth was 22%. `Nc1ncnc2c1N=C(c1ccc(Cl)cc1)CC(c1cccc(Nc3ccnc4cc(Cl)ccc34)c1)N2` (stereo not drawn) gave a growth of 65.7%. Molecule `COCCn1cc(-c2nc(-c3cc4cccnc4n3C)cs2)c2ccccc21` has a growth of 60.7%. `COC(=O)[C@]1(C)CCC[C@]2(C)[C@H]3C[C@@H]4[C@H]5[C@@H]6CC/C(=N\OCC/C(N)=N/O)[C@H]5[C@@]3(CC[C@H]21)CC4(C(C)C)O6` gave a growth of 65.1%. Molecule `Cc1cccc(-c2nc(C(C)C)sc2-c2ccnc(NCCCNS(=O)(=O)c3ccc(Cl)cc3)c2)c1` has a growth of 85%. With `O=C(/C=C/C12c3ccccc3C(c3ccccc31)C1C(=O)NC(=O)C12)c1ccc(Cl)cc1Cl` (stereo not drawn) the growth was 25.5%. `CC(C)(C)CC(C)(C)Nc1c(-c2c(O)c3ccccc3oc2=O)nc2sc3ccccc3n12` was tested, and the growth was 23.5%. Molecule `CN(C)CCC(CCN(C)C)(C(=O)O)c1ccccc1` has a growth of 95.4%. Molecule `Cn1c(=O)[nH]c(=O)c2nc3c(nc21)-c1ccccc1C3=O` has a growth of 89.9%. With `C=C(c1ccc(C(=O)O)c(F)c1)c1cc2c(cc1C)C(C)(C)CCC2(C)C` the growth was 81.4%. In the case of `C=C1C(=O)O[C@H]2[C@H]1CC/C(COC(=O)C(=O)c1c[nH]c3ccc(Cl)cc13)=C\CC[C@@]1(C)O[C@@H]21`, the growth is reported as -87.5% (active).
